Reference: PMC5540273 (PLoS ONE, 2017)

The compounds below were run on MAP4K2. Conditions: concentration: 1 μM, replicates: in singlicate; n = 1.
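Also: KINOMEscan kinase panel screen.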

SMILES | %Inh [%]
COc1ccc(CNC(=O)NC2CCN(c3ccnc(Nc4ccc(OC)cc4)n3)C2)cc1 (centres unmarked) [GSK1379727] | 0
c1ccc(-c2cc(-c3c[nH]nc3-c3ccccn3)ccn2)cc1 [GW576604] | 0
Cn1cc(-c2ccc3c(c2)CCN3C(=O)Cc2ccccc2Cl)c2c(N)ncnc21 [GSK2608885] | 10
CNc1ncnc2[nH]ncc12 [SKF-18355] | 0
Fc1ccc(-c2ncn(CCCN3CCOCC3)c2-c2ccccn2)cc1 [SB-211742] | 0
NS(=O)(=O)c1cccc(-c2ccc3ncc(N4CCOCC4)nc3c2)c1 [GSK1535721] | 4
COc1ccc(Nc2nccc(N3CCC(NC(=O)Nc4cc(C)ccc4C)C3)n2)cc1 (centres unmarked) [GSK1379741] | 0
COCCNC(=O)c1ccc(-c2cc(C(=O)NC3CC3)cc(F)c2C)cc1 [GW868318] | 20
Cc1nnc(-c2ccc3ncc(-c4ccc(S(C)=O)cc4)n3c2)o1 (centres unmarked) | 0
c1ccc(-c2n[nH]cc2-c2ccnc3ccccc23)nc1 [GW271431] | 0
Cn1ccc2ncnc(Oc3ccc(NC(=O)Nc4ccncc4)c(Cl)c3)c21 | 0
Cc1cn2c(=O)cc(N3CCOCC3)nc2n1Cc1cccc(Cl)c1Cl [GSK2334006] | 0
Fc1ccc(-c2ncn(CCCN3CCOCC3)c2-c2cccnc2)cc1 [SB-211743] | 0
Cc1cccc(-c2nc(Nc3ccc4ncsc4c3)c3ccccc3n2)n1 [GW867588] | 0
Cc1cccc(Cn2ccn3c(=O)cc(N4CCOCC4)nc23)c1 [GSK2297542] | 0
N#Cc1c(N2CCOCC2)sc(-c2ccn[nH]2)c1-c1ccc(Cl)cc1 | 0
COc1cc2c(cc1OCCN1CCN(C)CC1)ncc1c3ccc(C#N)cc3[nH]c21 | 54
CN(C1=C(c2ccccc2)C(=O)NC1=O)c1ccccc1 [SB-334860] | 0

SMILES | %Inh [%]
O=C1NC(=O)C(N2CCc3ccccc32)=C1c1cccc(Cl)c1 [SB-408010] | 0
O=c1cc(N2CCOCC2)nc2n(Cc3cccc(Cl)c3Cl)c(C3CC3)nn12 [GSK2358994] | 11
[2H]C([2H])(c1cccc(C(F)(F)F)c1C)n1ccn2c(=O)nc(N3CCOCC3)cc12 [GSK2336394] | 0
CC(C)(CN)c1nc(-c2ccc(Cl)c(O)c2)c(-c2ccncc2)[nH]1.O=C(O)C(F)(F)F [SB-477794] | 0
CCc1nc(-c2cccc(C)c2)c(-c2ccnc(NCc3ccccc3)c2)s1 | 3
Cc1cccc(-c2nc(-c3ccc(S(C)(=O)=O)cc3)sc2-c2ccncc2)c1 | 0
CCc1ccnc(/C=C/c2n[nH]c3cc(Sc4ccccc4C(=O)NC)ccc23)c1 | 9
CSc1ccc(-c2cc3ncnc(SCC(=O)O)c3s2)cc1 | 0
CC(=O)Nc1ccc(COc2ccc(Nc3ccnc4cc(-c5ccccn5)ccc34)cc2)cc1.Cl [GW440148] | 0
COc1cc2ncn(-c3cc(OCc4sccc4Cl)c(C(N)=O)s3)c2cc1OC [GSK448459] | 20
Fc1ccc(-c2nn3c(OCC(F)(F)F)cccc3c2-c2ccncc2)cc1 [GW514784] | 0
CC(C)(C)n1cnc2c(N)ncnc21 [SKF-97359] | 0
O=C(NCCNc1ccnc(Nc2ccc(F)cc2)n1)c1cc2ccccc2s1 [GSK1379874] | 0
COc1ccc(S(=O)(=O)NC2CCN(c3cc(C)nc(Nc4cccc(C#N)c4)n3)CC2)cc1.O=C(O)C(F)(F)F [GSK1653539] | 0
Cc1ccc(C(=O)NCC(N)=O)cc1-n1c(C)cc(OCc2ccc(F)cc2F)c(Br)c1=O | 0
Cl.Oc1cccc(Nc2ccnc3cc(-c4ccncc4)ccc23)c1 [GW494601] | 88
O=C(Nc1n[nH]c2cc(-c3cccc(F)c3)ccc12)C1CC1 [SB-735464] | 6
